# Assay outcomes deposited in PubChem by National Center for Advancing Translational Sciences (NCATS).
# Hits are enriched below; roughly 8.5% of the tested compounds scored in any of these assays.
# KDM4E inh: JMJD2E (human) inhibition; AID 2147; 1.6% of 230,000 active; B2RXH2; Potency, µM (titrated, usually from 57.1 µM), for inactives: at the highest dose activity change, negative = inhibition, most hits filed as inhibitors; JMJD2E catalytic domain, FDH-coupled NADH fluorescence (FDH is formaldehyde dehydrogenase);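 also: potency is read from the fitted curve at half-maximal effect; 0% = wells with enzyme and -100% = buffer wells without enzyme; nearly all actives have a fitted effect of over 50% in size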
# Sfp PPTase inh: inhibitors of Bacillus subtilis Sfp phosphopantetheinyl transferase | Q9F4F7 | Biochemical Sfp PPTase activity, qHTS | Potency, µM, for inactives: largest response in the series, negative = inhibition, usual class: inhibitors | 3.5% of 310,000 active; active = well fitted curve in the direction sought with a large enough effect; inconclusive = small, poorly fitted or top-dose-only effect, or another doubt; inactive = no such curve, though single readings can be large; an effect the other way counts as inactive or inconclusive;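 also: the enzyme is Sfp with the accession as filed and its product quenches rhodamine fluorescence; potency is read from the fitted curve at half-maximal effect; 0% = enzyme reaction without inhibitor and -100% = no enzyme wells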
#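 Step 1, compound plus 15 nM Sfp-PPTase, 15 min, room temperature. Step 2, add rhodamine-CoA (5 uM) and BHQ-2-YbbR (12.5 uM). Step 3, read 525/598 nm fluorescence at 0 and 30 min.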
# RGS12 GoLoco inh: blocks human Gai1 binding to RGS12 GoLoco peptide, red readout. P63096. Gai1:RGS12 GoLoco peptide FP, rhodamine, 10 min. Potency, µM (series often up to 61.6 µM), inactives show top-dose activity, negative = inhibition, hits mostly inhibitors. 0.44% of 230,000 active; active = well fitted inhibition curve with a large enough effect, not every such curve was filed as active; inactive = no such curve, though single readings can be large or run the other way; also: potency is read from the fitted curve at half-maximal effect; nearly all actives have a fitted effect of over 30% in size
# ALDH1A1 inh: blocks purified human ALDH1A1 activity; Potency, µM (titrated, usually from 75.3 µM), for inactives: at the top dose activity, negative = inhibition, hits mostly inhibitors; 7.3% of 220,000 active; AID 1030; P00352; Purified ALDH1A1, NADH fluorescence, propionaldehyde substrate;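 also: potency is read from the fitted curve at half-maximal effect; plate controls were no enzyme wells and a reference inhibitor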
# Target sequence (P00352 whole entry, looked up): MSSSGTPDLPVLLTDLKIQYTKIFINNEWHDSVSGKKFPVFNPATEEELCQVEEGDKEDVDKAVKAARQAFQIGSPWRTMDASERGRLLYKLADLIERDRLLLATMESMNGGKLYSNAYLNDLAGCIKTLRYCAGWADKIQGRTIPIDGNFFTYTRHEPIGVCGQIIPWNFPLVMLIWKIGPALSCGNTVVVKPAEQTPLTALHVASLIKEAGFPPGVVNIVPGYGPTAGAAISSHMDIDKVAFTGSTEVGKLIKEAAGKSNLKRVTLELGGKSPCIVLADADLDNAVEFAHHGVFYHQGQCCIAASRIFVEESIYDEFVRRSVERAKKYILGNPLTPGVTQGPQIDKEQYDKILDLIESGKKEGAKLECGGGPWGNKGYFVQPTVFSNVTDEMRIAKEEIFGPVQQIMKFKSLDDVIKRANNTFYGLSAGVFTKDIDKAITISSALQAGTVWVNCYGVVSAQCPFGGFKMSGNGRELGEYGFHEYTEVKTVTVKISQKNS
# Coupling enz: counter-screen for Giardia aldolase inhibitors: coupling enzyme system. coupling enzyme system counterscreen, AmpLite Red fluorescence. activity change, negative = inhibition, % at 58.2 µM, hits read low. 0.67% of 290,000 active. AID 2472; in the data active = activity change below about -30%
#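 Compounds tested against the coupling enzymes alone at 57.5 uM final; readout was AmpLite Red fluorescence (525/598 nm) after 20 min at RT.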
# NPSR antag: antagonists of human neuropeptide S receptor cAMP signaling; 1% of 220,000 active; Q6W5P4; Potency, µM (titrated, usually from 38.3 µM), for inactives: at the top dose activity change, negative = inhibition, most hits filed as inhibitors; CHO-NPSR cells, cAMP TR-FRET, antagonist mode; AID 1461; active = well fitted curve in the direction sought with a large enough effect; inconclusive = small, poorly fitted or top-dose-only effect, or another doubt; inactive = no such curve, though single readings can be large; an effect the other way counts as inactive or inconclusive; also: potency is read from the fitted curve at half-maximal effect; nearly all actives have a fitted effect of over 50% in size
# * = called active by the depositor; ? = inconclusive; nt = no result given; [ ] = remark or other dose. Unless noted, calls follow the shape of the dose curve; as a rule, active = well fitted inhibition curve with a large enough effect (not every such curve was filed as active); inconclusive = small, poorly fitted or top-dose-only effect, or another doubt; inactive = no such curve, though single readings can be large or run the other way. Unless noted, % is scaled to controls: 0 for no effect and ±100 for the full control effect.
SMILES,KDM4E inh,Sfp PPTase inh,RGS12 GoLoco inh,ALDH1A1 inh,Coupling enz,NPSR antag
C[n+]1cnc(-c2ccccc2)cc1-c1ccccc1,?,11.2%,14.1µM*,?,1.0,8.3%
CN(C)Cc1nc2c(c(=O)[nH]1)C1(CCCCC1)Cc1ccccc1-2,-1.3%,-22.8%,1.0%,0.7%,1.0,0.9%[46.1 µM]
Cc1ccc2c(Cl)cc(Cl)c(OCC(=O)Nc3ccc(C)c(S(=O)(=O)N(C)C)c3)c2n1,-5.8%,3.9%,7.4%,?,0.0,-18.7%
Cc1cc(C)c2nc(-c3ccccn3)cc(C(=O)NCCc3ccc(S(N)(=O)=O)cc3)c2c1,?,28.2µM*,9.4%,?,0.3,-50.7%
Cc1ccc(C)c(S(=O)(=O)Nc2ccc3[nH]c(=O)[nH]c3c2)c1,nt,-2.5%,nt,nt,-2.0,nt
O=C(O)c1c(Cl)c(Cl)c(Cl)c(Cl)c1-c1c2cc(I)c(=O)c(I)c-2oc2c(I)c(O)c(I)cc12,nt,14.1µM*,32.5%,31.6µM*,2.8,nt
CCOc1cc(CN2CCN(c3ncccn3)CC2)ccc1OC,nt,-9.1%,nt,nt,-3.4,nt
COc1ccc2c(=O)c(-c3ccccc3)c(C)oc2c1,-4.9%,13.5%,0.2%,?,-1.6,-10.1%[46.1 µM]
CN(C)C(=O)c1ccc(-c2ccc3ncnc(NC4CCNCC4)c3c2)cc1,?,8.5%,8.6%,?,0.0,nt
COc1ccccc1NC(=O)Cc1nnc(SCC(=O)c2ccc(F)cc2)n1C,nt,16.6%,nt,nt,-0.3,nt
CCN(C(=O)COC(=O)c1cc([N+](=O)[O-])ccc1N1CCCCC1)C1CCS(=O)(=O)C1 (stereo not drawn),-6.6%,9.9%,2.1%,14.1µM*,2.2,-7.5%
Cc1onc(-c2ccccc2)c1C(=O)NC(=S)Nc1sc2c(c1C#N)CCCC2,-4.2%,44.7µM*,22.5%,0.501µM*,3.5,19.7%
Cc1cccc(NC(=O)CSc2nc3ccccc3nc2N2CCCC2)c1C,nt,-21.6%,nt,nt,-2.4,nt
COc1ccc(/C=C\C(=O)NCC(=O)N/N=C/c2ccc(O)cc2O)cc1,7.08µM*,3.8%,7.7%,nt,5.6,4.0%
CC(C)(C)OC(=O)N1CCC(c2c(C(=O)NC3CC3)cnn2-c2ccc(Cl)cc2)CC1,nt,9.4%,nt,nt,-0.8,nt
Cc1ccc(CNS(=O)(=O)c2ccc(C(C)(C)C)cc2)n1C,-14.4%,-17.9%,6.9%,8.91µM*,1.2,-10.3%[46.1 µM]
CC(C)(C)c1ccc(S(=O)(=O)O/N=C2/CCCCC2c2ccc([N+](=O)[O-])cc2[N+](=O)[O-])cc1 (stereo not drawn),-12.9%,-1.7%,-18.3%,5.62µM*,0.9,22.4%[46.1 µM]
COc1ccc(NC(=O)Nc2cc(C)cc(C)c2)cn1,-5.6%,4.4%,-1.2%,nt,-0.3,-11.9%
CN1CCC(CNC(=O)Nc2csc3ccccc23)CC1,-6.0%,79.4µM*,13.6%,nt,0.9,-15.0%
c1cncc(CNc2cc(-c3ccoc3)ncn2)c1,nt,56.2µM*,12.6µM*,?,-2.5,nt
O=C(NCc1ccco1)c1ccc(N2CCCCC2)c([N+](=O)[O-])c1,-16.6%,-9.0%,-4.5%,?,-1.7,-18.7%
COc1ccc(NC(=O)CC2SC(=NCc3ccccc3OC)NC2=O)cc1 (stereo not drawn),6.1%,11.1%,-2.7%,-2.6%,0.7,-4.5%[46.1 µM]
O=c1c(CCc2ccccc2)nc2cnc(N3CCNCC3)nc2n1Cc1ccc(F)cc1,nt,50.1µM*,3.2%,?,-0.2,nt
COc1cccc2cc(C(=O)NCCN3CCOCC3)c(=O)oc12,nt,15.8%,nt,nt,0.0,nt
COc1ccc(C(C)=O)cc1CN(c1ccccc1OC)S(=O)(=O)c1cccs1,nt,10.5%,nt,nt,2.7,nt
SMILES,KDM4E inh,Sfp PPTase inh,RGS12 GoLoco inh,ALDH1A1 inh,Coupling enz,NPSR antag
CN(C)C(=O)c1ccc(-c2cncnc2NCc2cccs2)cc1,?,50.1µM*,-11.4%,-4.9%,-0.5,nt
COc1ccc(-c2ccc(C)cc2)cc1C1C2C=CCC(C)C2C(=O)N1Cc1ccccc1 (stereo not drawn),nt,-4.2%,nt,nt,-0.8,nt
CC(=O)N1CCc2cc(C(=O)CN3CCN(c4ccccc4F)CC3)ccc21,?,50.1µM*,21.5%,?,-0.4,-7.2%[46.1 µM]
CCN1CCN(C(=O)c2ccc(N3CC4CC(C3)c3cccc(=O)n3C4)c(NC(=O)c3cc(OC)cc(OC)c3)c2)CC1 (stereo not drawn),nt,6.5%,nt,nt,-0.9,nt
COc1ccc(/C=C2/C(=O)N(CC3CCCO3)C(=S)N2C)c(OC)c1 (stereo not drawn),-2.9%,3.1%,2.0%,12.6µM*,-3.1,13.5%[46.1 µM]
Cc1cc(NS(=O)(=O)c2cc(Cl)sc2Cl)no1,nt,16.4%,nt,nt,1.4,nt
S=C(NCc1ccco1)Nc1ccc(Cl)c(Cl)c1,8.5%,-1.9%,3.5%,25.1µM*,0.7,-0.4%[46.1 µM]
C=CCN1CCN(C(=O)CCc2ccccc2)CC1,nt,6.3%,nt,nt,6.7,nt
Cc1ccc(Cn2c(Sc3ncccn3)nc3c2c(=O)[nH]c(=O)n3C)cc1,9.6%,17.7%,0.4%,-2.3%,2.0,-3.2%[46.1 µM]
CCC/C=C/C1C(=O)C2OC2C2(OCC(CC)(CC)CO2)C1CO (stereo not drawn),nt,1.2%,nt,6.2%[13.5 µM],2.4,nt
COn1c2c(c3c4nonc4ccc31)CCCC2,?,-27.4%,-0.9%,?,-42.9*,21.6%[46.1 µM]
COc1ccccc1CNC(=O)COC(=O)CNS(=O)(=O)c1ccc(C)cc1,nt,28.2µM*,nt,nt,nt,nt
O=C(Cc1cccc2ccccc12)Nc1nnc(-c2cccc([N+](=O)[O-])c2)s1,-5.6%,?,-1.0%,7.1%,-0.3,-9.6%
O=C(NCC1CCCO1)c1nn2c(C(F)(F)F)cc(-c3ccc(Br)o3)nc2c1Br (stereo not drawn),nt,50.1µM*,nt,nt,0.5,nt
Cc1nonc1C(=O)N/N=C/c1ccc(O)cc1O,3.8%,4.6%,3.2%,8.5%,-4.3,-14.1%
COc1ccc2cc(C(=O)C3CCCN(C(=O)C4=NN(C)C(=O)CC4)C3)ccc2c1 (stereo not drawn),nt,4.0%,nt,nt,nt,nt
Cc1ccc(/C=N\NC(=O)CNC(=O)C23CC4CC(CC(C4)C2)C3)o1,nt,56.2µM*,nt,nt,nt,nt
COC(=O)c1sc(N2C(=O)C(=O)/C(=C(/O)c3ccccc3)C2c2ccco2)nc1C (stereo not drawn),3.6%,9.4%,13.6%,-2.1%,7.1,-38.9%
COCCn1c(SCCN2CCOCC2)nc2c1c(=O)[nH]c(=O)n2C,-11.3%,12.6µM*,-12.5%,-9.1%,-0.4,1.2%[46.1 µM]
O=S(=O)(c1cccc2nsnc12)N1CCN(c2ccccc2F)CC1,10.2%,-0.2%,10.3%,22.4µM*,0.8,9.5%
CNC(=O)C1CCN(S(=O)(=O)c2c(C)noc2/C=C/c2ccc(OC)cc2)CC1,nt,12.6%,nt,nt,0.0,nt
Cc1onc(-c2ccccc2)c1C(=O)NCc1ccco1,6.3%,?,nt,-1.6%,2.6,-11.3%[46.1 µM]
Cc1cc(NC(=O)CSc2nc3cc(Cl)ccc3s2)no1,4.7%,8.7%,-9.5%,4.6%,-0.1,-1.5%[46.1 µM]
O=C(CN1CCN(c2ccccc2F)CC1)Nc1ccccc1F,1.6%,5.2%,-7.3%,20µM*,3.7,-19.4%[46.1 µM]
